Compound activity deposited in PubChem by National Center for Advancing Translational Sciences (NCATS).
D2 ag-1: Beta-Arrestin HTS for Positive Allosteric Modulators of the Human D2 Dopamine Receptor: Agonists; DiscoveRx PathHunter D2 beta-arrestin, luminescence, 90 min; 100% = 57 uM dopamine signal; activation, % (concentration not given with the values); AID 624465, 2012; D(2) dopamine receptor (Homo sapiens), P14416; 360,000 tested, 0.084% active; in the data active = activation above about 40%
Target sequence (P14416 whole entry, looked up): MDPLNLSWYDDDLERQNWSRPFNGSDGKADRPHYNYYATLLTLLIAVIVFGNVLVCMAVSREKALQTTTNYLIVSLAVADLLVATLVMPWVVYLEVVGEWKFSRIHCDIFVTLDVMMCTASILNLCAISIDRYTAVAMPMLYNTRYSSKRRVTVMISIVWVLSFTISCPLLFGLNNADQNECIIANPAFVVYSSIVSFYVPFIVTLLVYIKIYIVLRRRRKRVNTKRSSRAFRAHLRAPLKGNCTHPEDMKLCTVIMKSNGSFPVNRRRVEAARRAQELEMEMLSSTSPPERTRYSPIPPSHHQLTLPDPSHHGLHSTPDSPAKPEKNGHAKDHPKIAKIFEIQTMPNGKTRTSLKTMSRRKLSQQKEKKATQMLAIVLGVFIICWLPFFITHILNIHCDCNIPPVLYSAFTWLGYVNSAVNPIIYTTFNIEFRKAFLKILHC
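Agonist mode: compounds alone added to overnight-plated D2 PathHunter cells for 90 min at 37 C, with 57 uM final dopamine (EC100) defining full response. Beta-arrestin recruitment detected by chemiluminescent reagent, read after 1 h at ambient temperature.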
D2 antag: HTS Assay for Allosteric Antagonists of the Human D2 Dopamine Receptor: Primary Screen for Antagonists; D(2) dopamine receptor (Homo sapiens), P14416; HEK293 TREx D2 cells, calcium flux, dopamine EC80; inhibition, % at 10 µM; 340,000 tested, 2% active; in the data active = inhibition above about 30%; inactive = below that, where a call was filed; note: 0% is about no effect
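Calcium mobilization kinetics were recorded at 1 s intervals in tetracycline-induced HEK293 T-REx D2 cells, first for 180 s after compound addition and then 180 s after EC80 dopamine.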
D2 PAM-1: Beta-Arrestin HTS for Positive Allosteric Modulators of the Human D2 Dopamine Receptor: Potentiators; D(2) dopamine receptor (Homo sapiens), P14416; DiscoveRx D2 beta-arrestin cells, luminescence, 90 min; 100% = 57 uM dopamine signal; potentiation, % (no concentration beside the values); 360,000 tested, 0.23% active; AID 624464, 2012; in the data active = potentiation above about 50%
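D2 cells co-treated with compound plus 50 nM dopamine (EC20) for 90 min at 37 deg C to detect potentiation. Beta-arrestin recruitment was read as enzyme-fragment luminescence after 1 h at ambient temperature. Full response was set by 57 uM dopamine.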
D2 ag-2: HTS Assay for Allosteric Agonists of the Human D2 Dopamine Receptor: Primary Screen for Agonists | HEK293 T-REx D2 cells, calcium flux agonist mode | 340,000 tested, 0.53% active | D(2) dopamine receptor (Homo sapiens), P14416 | activation, % at 2 µM;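 active = activation over 3 SD above normal in the single-dose calcium agonist read, cut at about 30% in these data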; note: 0% is about no effect
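Tetracycline-induced HEK293 Trex cells with D2 receptor force-coupled to calcium signaling, plated overnight at 30 C and loaded with no-wash calcium dye. Calcium flux read kinetically for 180 s after compound addition; responses flag agonists.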
D2 PAM-2: HTS Assay for Positive Allosteric Modulators of the Human D2 Dopamine Receptor: Primary Screen for Potentiators; D(2) dopamine receptor (Homo sapiens), P14416; HEK293 T-REx D2, calcium flux, EC20 dopamine potentiation; potentiation, % at 10 µM; 340,000 tested, 0.34% active;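 active = potentiation over 3 SD above the plate norm, cut at about 30% in these data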; note: 0% is about no effect
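Cells plated with tetracycline inducer and held overnight at 30 C; calcium dye loaded 30–90 min at room temperature; baseline taken, compound added and read 180 s; EC20 dopamine then added and read 180 s.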
* hit, by the source's call; nt = not tested or not shown; ! = not confirmed by another sample. Sampled rows, rich in hits. Any-hit rate of the full collection: about 2.4%.

SMILES | D2 ag-1 | D2 antag | D2 PAM-1 | D2 ag-2 | D2 PAM-2
Cc1ccccc1N1CCN(CCC(=O)Nc2ccc(F)cc2)CC1 | 1.5 | 78.1* | -73.9 | 0.6 | -20.2
CCNC(=S)Nc1cc2oc3ccccc3c2cc1OC | -5.5 | -1.9 | -15.3 | 0.5 | -12.5
O=C(CCc1nc2ccccc2c(=O)[nH]1)Nc1ccc(F)cc1 | -0.6 | 15.8 | -21.3 | -0.9 | -3.6
CC1CCC(C(C)C)C(OC(=O)COC(=O)c2ccc(=O)[nH]c2)C1 (stereo unspecified) | 0.6 | 6.2 | -7.0 | 1.7 | 15.7
COc1ccc2noc3c2c1C(=O)c1ccccc1-3 | 9.4 | nt | 12.4 | nt | nt
COc1ccccc1CCC(=O)OCC(=O)Nc1cc(S(=O)(=O)N2CCOCC2)ccc1C | -3.2 | 33.0* | -23.2 | 1.7 | -5.6
Cc1cccc(CSc2ncccc2C(=O)O)c1 | 1.3 | -20.0 | -2.6 | 0.6 | 5.3
CCc1cccc(C)c1NC(=O)CN1CCCN(Cc2ccccc2Cl)S1(=O)=O | nt | nt | nt | -0.2 | -1.9
O=C(NCCS(=O)(=O)N1CCN(c2ccccc2)CC1)C1CC(=O)N(c2ccc(F)cc2)C1 (stereo unspecified) | -0.7 | 32.5* | -6.3 | 0.5 | -6.1
Cc1ccc(C(NC(=O)c2ccccc2S(C)(=O)=O)c2ccccc2)cc1 (stereo unspecified) | -0.9 | -17.4 | -4.6 | -0.6 | 34.2*
O=C(O)c1cn(-c2ccccc2)nc1-c1cccnc1 | -0.2 | 5.1 | -1.3 | 0.9 | 2.1
COCCn1nnnc1SCC(=O)c1ccc(F)cc1 | -7.6 | 38.8* | -18.6 | 1.0 | 4.6
COc1ccc(Cl)cc1NC(=O)CSc1ccc2nnc(CCNS(=O)(=O)c3ccccc3)n2n1 | nt | nt | nt | -0.9 | 0.6
Cc1ccccc1NS(=O)(=O)c1ccc(C)c(NS(C)(=O)=O)c1C | 2.5 | 32.8* | -6.3 | 0.4 | -13.4
O=C(Cc1ccccc1)Nc1ccc(Br)c(Cl)c1 | 0.3 | -10.2 | -13.8 | -1.6 | 30.7*
CC1=C(C(=O)OCc2ccccc2)C(c2cccc([N+](=O)[O-])c2)NC(=O)N1 (stereo unspecified) | 3.6 | 1.9 | 59.2* | 0.6 | 4.1
CCOC(=O)C1=NN(c2ccccc2)C(=O)/C1=C\c1ccc(N(C)C)cc1 | -2.9 | 31.7* | -11.3 | 0.5 | -7.7
CC1OC(OC2C(OC3C(O[C@H]4CC[C@]5(C)C6C=C[C@]78OC[C@@]9(CC[C@@H](C)[C@H](C)C97)[C@H](O)C[C@@]8(C)[C@]6(C)CC[C@H]5C4(C)C)OC(C)C(O)C3O)OC(CO)C(O)C2O)C(O)C(O)C1O (stereo partly specified) | nt | 31.6* | nt | 43.0* | -14.0
COc1cc(S(=O)(=O)N2CCC(c3nc4ccccc4s3)CC2)ccc1S(=O)(=O)N1CC(C)CC(C)C1 (stereo unspecified) | 0.0 | 18.1 | -7.2 | 0.2 | 34.0*
CCc1ccc(NC(=O)c2sc3nc(C)c(Cl)c(C)c3c2NC(=O)c2ccccc2)cc1 | nt | nt | nt | 0.0 | -4.6
COc1ccc(OC)c(CNS(=O)(=O)c2c(C(=O)N3CCC(C)CC3)c(C)n(C)c2C)c1 | nt | nt | nt | -0.3 | 4.3
COc1cc(NC(=O)NCC2CCN(Cc3ccccc3Cl)CC2)cc(OC)c1OC | 2.7 | 9.1 | -15.3 | 1.1 | -8.4
CCOc1c(Br)cc(C2CC(=O)Nc3cc4c(cc32)OCO4)cc1OC (stereo unspecified) | nt | nt | nt | 0.8 | -1.9
COc1ccccc1CNC(=O)c1ccc(-c2nc(CN3CCc4ccccc43)c(C)o2)cc1 | nt | nt | nt | 2.0 | 3.9
CCN1CCC[C@H]1CNC(=O)c1cc(S(N)(=O)=O)ccc1OC | nt | 87.4* | nt | 0.6 | -22.5
SMILES | D2 ag-1 | D2 antag | D2 PAM-1 | D2 ag-2 | D2 PAM-2
CC(=O)Nc1ccc(N=Cc2c(O)c3ccccc3oc2=O)cc1 | -5.4 | nt | -8.1 | nt | nt
Cc1ccccc1C(=O)NC1CC2CCC(C1)N2Cc1ccccc1 (stereo unspecified) | -5.2 | 71.7* | -1.3 | 0.3 | -23.8
O=C(NNC(=O)c1ccncc1)Nc1cccc(C(F)(F)F)c1 | -0.9 | 3.2 | -2.6 | 0.0 | -2.9
CC(NC(=O)c1cccc(NC(=O)c2nsc3ccccc23)c1)c1ccccc1 (stereo unspecified) | nt | nt | nt | 0.6 | -8.1
CNS(=O)(=O)c1ccc(C(C)(C)C)cc1 | -2.3 | 64.7* | -2.3 | 1.1 | -23.8
Cc1cc(C)c(OCC(=O)N(Cc2ccccc2)C2CCS(=O)(=O)C2)c(C)c1 (stereo unspecified) | 2.7 | 6.1 | -4.7 | 0.0 | 44.4*
COc1ccccc1CNC(=O)CC(c1ccc(C)cc1)N1Cc2ccccc2C1=O (stereo unspecified) | nt | nt | nt | -0.4 | -1.6
COc1ccc(C2Nc3ccc(Br)cc3C(c3ccccc3)N2CC(=O)O)cc1 (stereo unspecified) | -7.4 | 61.2* | -47.3 | 0.0 | -19.2
COc1cc(OC)c(N(C)C(=O)c2nn(C)c3c2CSc2ccccc2-3)cc1Cl | nt | nt | nt | 3.9 | -2.8
O=C1c2oc3ccccc3c(=O)c2C(c2ccc(O)cc2)N1Cc1ccc2c(c1)OCO2 (stereo unspecified) | nt | nt | nt | 0.0 | 2.8
Nc1nonc1-n1nnc(C(=O)N/N=C/c2ccccc2Cl)c1CN1CCOCC1 | 3.9 | 3.9 | -9.3 | 0.2 | 43.5*
CC(C)[C@H](CO)Nc1nc(Nc2ccc(Cl)c(C(=O)O)c2)c2ncn(C(C)C)c2n1 | -1.9 | 38.8* | -4.9 | 0.0 | -4.0
CCCCOc1ccc(-c2nc(-c3cccnc3)no2)cc1 | -0.7 | 34.4* | -6.7 | -0.5 | -5.6
O=C(Nc1nc2ccccc2n1CCN1CCCCC1)C1CCCCC1 | -1.5 | 41.6* | -10.1 | -0.7 | -19.2
Cc1ccc(N=Nc2c(=O)[nH]n3c(=O)cc(C)[nH]c23)cc1 | -7.5 | 14.1 | -19.6 | 0.7 | 37.7*
FC(F)(F)c1ccccc1/C=N/N1CCN(Cc2ccccc2)CC1 | -0.1 | 30.1* | -21.2 | -0.5 | -21.3
CCOc1ccc(NC(=O)CCn2c(=O)c3cccn3c3cccnc32)cc1 | nt | nt | nt | -0.7 | 2.6
O=C(COC(=O)/C=C/c1ccco1)NCc1ccccc1Cl | -2.5 | 32.6* | 0.1 | 0.1 | 9.5
COCCn1c(CNC(=O)c2cc([N+](=O)[O-])ccc2Cl)nc2cccnc21 | nt | nt | nt | -1.7 | -10.3
Cc1ccccc1C(=O)NNC(=S)NC(=O)c1ccccc1 | 1.3 | 17.5 | -24.0 | 51.2* | -9.2
O=C(C1CC1)N(Cc1ccco1)c1nc(-c2ccccc2)cs1 | -0.2 | 4.2 | 1.5 | -0.3 | 30.5*
